Data taken from PubChem BioAssay AID1626 (SRMLSC, 2009).
The campaign covered roughly 220,000 compounds. About 2,000 (0.91%) were called active. Another 2% or so got no clear call; they are omitted. Only a sample is shown. Measured potencies and affinities stand elsewhere. Values without a mark were called inactive. Cut-off read from the data, not from the text of the source: inconclusive = inhibition above about 80% without an active follow-up result; inactive = below that; test concentration not stated here.

Test: M. tuberculosis H37Rv growth inhibitors, H37Rv strain (AID 1626);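 note: bacteria incubated seven days before Alamar blue readout; 0% = bacteria only wells and 100% = bacteria with antibiotic wells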
Conditions: active compounds read high, concentration not given here

Row | SMILES | inhibition [%]
1 | COC(=O)/C=C1\C(=O)N(c2nc3ccccc3s2)C(=S)N1c1ccc(F)cc1 | 3.22
2 | O=C(N/C(=C\c1ccccc1)C(=O)N1CCN(CCO)CC1)c1ccccc1 | -6.53
3 | Cn1cc(C(=O)NP(=O)(N2CCOCC2)N2CCOCC2)c2ccccc21 | 4.83
4 | CCc1nc(SCc2ccc(C(=O)OC)o2)n[nH]1 | 1.73
5 | COc1cc(C(=O)Nc2ccc(-n3cnnn3)c(C)c2)cc(OC)c1OC | -2.46
6 | Cc1ccc2[nH]c(=O)c(CN(Cc3ccco3)S(=O)(=O)c3c(C)ccc4nsnc34)cc2c1 | 1.42
7 | COc1ccc(NC(=O)C/C(C)=N/NC(=O)C(=O)NC(C)C)c(OC)c1 | -3.77
8 | CCOc1ccc(NC(=O)c2cnccn2)cc1 | 7.63
9 | CCCCOC(=O)c1ccc(NC(=O)c2cnccn2)cc1 | 79.1
10 | O=C(O)Cc1ccc(NC(=O)c2cnccn2)cc1 | 2
11 | CCOC(=O)c1ccc(NC(=O)c2cnccn2)cc1 | 38.2
12 | COCCNc1ccc(-c2nn(C)c(=O)c3ccccc23)cc1[N+](=O)[O-] | -0.74
13 | CN1CCN(C(=O)c2ccc(N3CCCC3=O)cc2)CC1 | -13.8
14 | COc1c(C)cccc1C(=O)Nc1ccc(N2CCOCC2)c(Cl)c1 | 6.42
15 | C/C(=N/NC(=O)CNC(=O)CCc1ccccc1)c1ccc(Cl)cc1 | -2.99
16 | O=C(Oc1ccccc1)c1c(Cl)cccc1P(=O)(O)O | -3.52
17 | CCCc1nnc(-c2cc(OC)c(OC)c(OC)c2)o1 | 0.88
18 | Nc1nnc(SCCCC(=O)c2ccc(Br)cc2)s1 | 0.26
19 | Nc1nnc(SCCCC(=O)c2ccc(F)cc2)s1 | 7.95
20 | NC(=O)c1ccc(Oc2cccc3cccnc23)c([N+](=O)[O-])c1 | 49.5
21 | O=[N+]([O-])c1ccccc1OCCOCCOc1cccc2cccnc12 | -5.36
22 | Cc1c(C(=O)Nc2cccc3cccnc23)oc2ccccc12 | -1.97
23 | COc1ccc(CSc2cccc3cccnc23)cc1[N+](=O)[O-] | -0.94
24 | CCc1nc2ccccc2c(C(=O)Oc2cccc3cccnc23)c1C | 22.1
25 | Cc1c(C(=O)O/N=C(\N)c2ccccn2)cccc1[N+](=O)[O-] | -0.03

Row | SMILES | inhibition [%]
26 | COc1ccccc1NC(=O)N1CCN(c2ccc(F)cc2)CC1 | 4.69
27 | COCCCNC(=S)N1CCC(NC(=O)c2ccco2)CC1 | 0.03
28 | CCCCOC(=O)N/N=C/C=C/c1ccccc1 | 5.74
29 | COc1ccc2[nH]cc(CCNC(=S)NC3CCCC3)c2c1 | 4.31
30 | NNC(=O)c1ccc(Cn2cc(Br)cn2)o1 | -4.47
31 | CCn1cnc2cc(NCc3cccs3)ccc21 | 3.06
32 | CN(C)C(CNC(=S)Nc1cccc(Cl)c1)c1ccccc1 (configuration not stated) | 3.58
33 | Nc1cc2c(cc1C(=O)c1cccc(Br)c1)OCCO2 | 4.56
34 | O=C(Nc1cccc(S(=O)(=O)Nc2ccc(Cl)cc2)c1)c1ccc[n+]([O-])c1 | 8.19
35 | Cc1ccc(NS(=O)(=O)c2cc(NC(=O)c3cc4c(s3)CCCC4)ccc2C)c(C)c1 | 6.18
36 | COc1ccc(NC(=O)c2cccc(S(=O)(=O)Nc3ccc(Br)cc3)c2)cn1 | 7.12
37 | Cc1ccc(NS(=O)(=O)c2cc(C(=O)Nc3cccc(N(C)S(C)(=O)=O)c3)ccc2C)c(C)c1 | 8.69
38 | CS(=O)(=O)N1CCCC(C(=O)NCCN2CCC(Cc3ccccc3)CC2)C1 (configuration not stated) | 3.9
39 | CCN(CC)C(=O)C(=O)c1ccn(-c2c(C)csc2C(=O)OC)c1 | 10.3
40 | COc1cccc(/C=C(\C#N)C(=O)NC2CCS(=O)(=O)C2)c1 (configuration not stated) | -1.08
41 | Brc1ccc(C2C3=C(Nc4ncnn42)c2ccccc2OC3c2ccncc2)cc1 (configuration not stated) | 3.46
42 | Fc1ccc(C2C3=C(Nc4ncnn42)c2ccccc2OC3c2ccncc2)cc1 (configuration not stated) | 1.81
43 | Cc1ccc(C2c3c(oc4ccccc4c3=O)C(=O)N2c2nncs2)cc1 (configuration not stated) | -7.54
44 | COc1ccc(CCNC(=O)c2cc(-c3ccccc3OC)on2)cc1OC | -17.8
45 | O=S1(=O)CCC(=Nc2ccc(Cl)cc2)c2ccsc21 | 3.58
46 | COc1ccc(C(=O)O/N=C2\CCS(=O)(=O)c3sccc32)cc1 | -3.81
47 | COc1ccc(Cl)cc1S(=O)(=O)Oc1ccc(NC(C)=O)cc1 | -3.14
48 | C=CCNc1nc(SC)nc2ccsc12 | 19.7
49 | C=CCSc1nc(NC)c2sccc2n1 | 64.3
50 | Cc1oc(C)c(C(=O)O)c1COc1ccc(C(=O)O)cc1 | -4.93

Row | SMILES | inhibition [%]
51 | CN(C)c1oc(COc2ccc(F)cc2)nc1C#N | 0.53
52 | COc1ccccc1NC(=O)COC(=O)[C@@H]1CCCN1C(=O)c1cccs1 | 2.35
53 | COc1ccc(CCNC(=O)CSc2cn(Cc3ccccc3)c3ccccc23)cc1OC | 0.69
54 | CCOC(=O)CSc1nnc(-c2ccc(S(=O)(=O)N3CCOCC3)cc2)n1-c1ccccc1 | 14.9
55 | CC1CCCCN1CC(=O)Nc1ccc(N2CCCCCC2)cc1 (configuration not stated) | 7.03
56 | O=C(CNCC1CCCCC1)Nc1ccc(N2CCCCC2)cc1 | 5.47
57 | O=[N+]([O-])c1ccc(Sc2ccccc2)nc1 | 1.27
58 | O=[N+]([O-])c1ccc(Sc2nnnn2-c2ccccc2)c(Cl)c1 | -0.26
59 | O=C(COC(=O)c1cncc(Br)c1)NC1CCCCC1 | 0.66
60 | Cn1cc(/C=N\NC(=O)C2COc3ccccc3O2)c2ccccc21 (configuration not stated) | 11.9
61 | c1cncc(-c2nc(-c3ccco3)cs2)c1 | 2.43
62 | Cc1ccc(S(=O)(=O)Nc2nc(-c3ccc(F)cc3)cs2)cc1 | -5.33
63 | Cc1ccc(S(=O)(=O)NC(=O)Nc2cc(C)ccc2F)cc1 | -4.28
64 | COc1ccccc1N1CCN(C(=O)c2ccc(CN3CCOCC3)cc2)CC1 | 4.65
65 | c1ccc(-c2nc(-c3cccnc3)n[nH]2)cc1 | 4.63
66 | Nc1n[nH]c(-c2cccc([N+](=O)[O-])c2)n1 | 2.42
67 | CCCOc1cccc(C2/C(=C(/O)c3ccc(OC)cc3)C(=O)C(=O)N2CCN(C)C)c1 (configuration not stated) | -1.44
68 | Cc1ccc(NC(=S)NCCSc2ccc(Cl)cc2)c(C)c1 | 17.1
69 | COc1cc(CNCc2ccccn2)ccc1OCc1ccc(Cl)cc1 | 31.7
70 | COc1cc(CNCc2ccccn2)ccc1OCc1ccccc1Cl | 61
71 | COc1cc(CNCc2ccccn2)ccc1OCc1c(Cl)cccc1Cl | 56.6
72 | COc1cc(CNCc2ccccn2)ccc1OCc1cccc(Cl)c1 | 28.4
73 | Cc1nnc(NC(=O)NCN2C(=O)C3C4C=CC(C4)C3C2=O)s1 (configuration not stated) | -8.61
74 | CCN(CC)P(=O)(Oc1ccccc1)Oc1ccccc1 | 7.92
75 | C#CCOCCOCCOCCNc1nc(N2CCN(C(=O)[C@H](C(C)C)n3cc(CCO)nn3)CC2)nc(N2CCN(C(=O)[C@H]([C@@H](C)CC)n3cc(CCCCN)nn3)CC2)n1 | 1.48

Row | SMILES | inhibition [%]
76 | Cc1cccc2nc(-c3cccc(NC(=O)Cc4ccccc4)c3)cn12 | 10.1
77 | c1cncc(CSc2nnc3ccc(-c4ccco4)nn23)c1 | -0.26
78 | Cc1ccc(NC(=O)CSc2nnnn2C)cc1S(=O)(=O)N(C)C | -2.13
79 | O=C(CSc1ncn[nH]1)Nc1ccc([N+](=O)[O-])cc1Br | 10.6
80 | Nc1nc(SCC(=O)Nc2ccc(Br)cc2F)n[nH]1 | 0.13
81 | CN(C)CCCCOc1ccc(Br)cc1Cl | 6.22
82 | CCOC(=O)CC(=O)CSc1nc(N)c(C#N)c(-c2ccc(Cl)cc2)c1C#N | -8.64
83 | CCOC(=O)CC(=O)CSc1nc(N)c(C#N)c(-c2ccc(F)cc2)c1C#N | -2.96
84 | N#Cc1c(N)nc(SCC(=O)OCc2ccccc2)c(C#N)c1-c1ccco1 | 74
85 | CC(C)OC(=O)CSc1nc(N)c(C#N)c(-c2ccco2)c1C#N | 53.1
86 | CC(=O)CSc1nc(N)c(C#N)c(-c2cccs2)c1C#N | -7.14
87 | CC(C)OC(=O)CSc1nc(N)c(C#N)c(-c2cccs2)c1C#N | 40.9
88 | CCCCOc1ccc(-c2c(C#N)c(N)nc(SCC(N)=O)c2C#N)cc1 | -5.04
89 | CCCCOC(=O)CSc1nc(N)c(C#N)c(-c2ccc(OCC)cc2)c1C#N | 57.9
90 | Cc1ccc(-n2c(O)c(C=NCCN3CCOCC3)c(=O)[nH]c2=O)cc1 | 2.96
91 | CCCc1nnc(NC(=O)Nc2ccc(OC)cc2)s1 | -1.18
92 | COc1ccc(S(=O)(=O)N2CCOCC2)cc1Cl | 5.97
93 | Cc1ccc(N2C(=O)NC(=O)/C(=C/c3cnn(-c4ccc(C)cc4)c3)C2=O)cc1 | 79.9
94 | CCCN1C(=O)c2cc(C(=O)Nc3ccc(OC)c(OC)c3)ccc2C1Nc1ccc(OC)c(OC)c1 (configuration not stated) | 4.17
95 | CCn1cc(C(=O)N2CCCCC2)c2ccccc21 | -0.75
96 | Cn1c(=O)oc2cc(S(=O)(=O)N3CCC4(CC3)OCCO4)ccc21 | -6.19
97 | O=C(CSc1nnc(-c2ccncc2)n1Cc1ccco1)OC1CCCCC1 | 0.38
